From PubChem BioAssay (NCATS)
Results filed as inconclusive are left out. The source made the active and inactive calls. Unless noted, calls follow the shape of the dose curve; as a rule, active = well fitted curve in the direction sought with a large enough effect; inconclusive = small, poorly fitted or top-dose-only effect, or another doubt; inactive = no such curve, though single readings can be large; an effect the other way counts as inactive or inconclusive. Peptide text beside a SMILES is read from it.

What was measured:
[1] = qHTS Assay for Identification of Small Molecule Antagonists for Thrombopoietin (TPO) Signaling Pathway (AID 918); settings: TPO-dependent cell signaling reporter, antagonist mode; also: potency is read from the fitted curve at half-maximal effect; nearly all actives have a fitted effect of over 60% in size
How it was run: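 Murine Ba/F3 cells expressing human TPO receptor and a Glycoprotein IIb promoter-luciferase reporter, IL-3-starved overnight, treated with compound plus TPO at EC50 (26 pM final). After 24 h at 37 C, luminescence read to detect inhibitors.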

[2] = molecular target: Muscarinic acetylcholine receptor M1 (Rattus norvegicus) (UniProt P08482); experiment: qHTS Assay for Antagonists of Acetylcholine Muscarinic M1 Receptor: Kinetic Measurement of Intracellular Calcium Response (AID 943); settings: M1-expressing cells, kinetic intracellular calcium fluorescence; series mostly up to 35.3 µM; also: nearly all actives have a fitted effect of over 75% in size
How it was run: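 CHO cells expressing rat M1 receptor, Fluo-4 loaded, preincubated 10 min with compound, then stimulated with EC80 carbachol (100 nM final). Kinetic calcium fluorescence over 4 min; response taken as peak over basal signal.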

[3] = molecular target: Muscarinic acetylcholine receptor M1 (Rattus norvegicus) (UniProt P08482); experiment: qHTS Assay for Antagonists of Acetylcholine Muscarinic M1 Receptor: Measurement of IP-One Response (AID 944); settings: CHO-M1 cells, IP-One HTRF, antagonist mode; series mostly up to 46.1 µM; also: nearly all actives have a fitted effect of over 75% in size
How it was run: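 CHO cells stably expressing rat M1, pretreated 10 min with compound, then stimulated 30 min with carbachol at EC80 (200 nM) in LiCl-containing buffer pH 7.4; IP1 accumulation read by HTRF competition (665/620 nm).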

[4] = molecular target: Pyruvate kinase (Leishmania mexicana) (UniProt Q27686); experiment: qHTS Validation Assay for Inhibitors of Leishmania Mexicana Pyruvate Kinase (AID 945); settings: purified L. mexicana pyruvate kinase, enzyme activity, E451W mutant enzyme; series mostly up to 57.5 µM
How it was run: (§1)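 Purified LmPYK (E451W mutant, 0.2 nM) was incubated 1 h at room temperature with 0.5 mM PEP and 0.1 mM ADP in 50 mM imidazole pH 7.2, 50 mM KCl, 7 mM MgCl2; ATP formed was read by PKLight luminescence, normalized to DMSO wells.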

[5] = molecular target: Pyruvate kinase PKM (Homo sapiens) (UniProt P14618); experiment: qHTS Assay for Activators of Human Muscle Pyruvate Kinase (AID 954; active = well fitted curve in the direction sought with a large enough effect, not every such curve was filed as active); settings: purified human muscle pyruvate kinase, luciferase-coupled luminescence, 1 h; series mostly up to 57.5 µM
How it was run: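 Human PKM2 activity is measured as ATP generation, detected by luciferase-coupled luminescence. The enzyme (0.1 nM) acts on 0.5 mM PEP and 0.1 mM ADP for 1 h at ambient temperature; data are normalized to uninhibited and full-inhibition wells.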

[6] = molecular target: Pyruvate kinase (Leishmania mexicana) (UniProt Q27686); experiment: qHTS Validation Assay for Activators of Leishmania Mexicana Pyruvate Kinase (AID 959); settings: purified L. mexicana pyruvate kinase, enzyme activity; series mostly up to 57.5 µM
How it was run: as §1

[7] = Confirmation and Secondary Assay for Modulators of Hemoglobin Beta Chain Splicing at IVS2 705 locus (AID 930); settings: HeLa EGFP-705 splicing reporter, GFP fluorescence, 48 h; series mostly up to 46.1 µM; also: potency is read from the fitted curve at half-maximal effect
How it was run: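 Restored EGFP fluorescence after 2-day compound exposure reports splicing correction in IVS2-705 EGFP reporter HeLa cells; positive control was 500 nM splice-blocking PNA oligo. Signal measured as well total peak GFP intensity (488 nm excitation).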

[8] = Cell Viability - LYMP2-001 (AID 921); settings: LYMP2-001 lymphoblastoid cell viability; series mostly up to 92.2 µM; also: nearly all actives have a fitted effect of over 70% in size; also: potency is read from the fitted curve at half-maximal effect
How it was run: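 Human lymphoblastoid LYMP2-001 cells, 2500 per well, in complete medium, treated 24 h at 37 C. Viability from cellular ATP by CellTiter-Glo luminescence; AC50 from Hill-equation fits of qHTS concentration-response.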

[9] = MultiTox-Fluor Cytotoxicity Assay - LYMP1-001 - Dead Cells (AID 946); settings: LYMP1-001 lymphoblastoid cells, dead-cell protease fluorescence; series mostly up to 92.2 µM; also: potency is read from the fitted curve at half-maximal effect
How it was run: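 Cytotoxicity as increased dead-cell protease fluorescence (bis-AAF-R110, 485/520 nm), read 60 min after MultiTox-Fluor reagent. Human lymphoblastoid line exposed 16 h; Hill-fitted AC50, with DMSO as 0% and 15 uM tetraoctylammonium bromide as 100%.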

[10] = MultiTox-Fluor Cytotoxicity Assay - LYMP1-001 - Live Cells (AID 947); settings: LYMP1-001 lymphoblastoid cells, live-cell protease fluorescence viability; series mostly up to 92.2 µM; also: potency is read from the fitted curve at half-maximal effect
[11] = Cell Viability - LYMP1-002 - Assay at 16 hr (AID 948); settings: LYMP1-002 lymphoblastoid cell viability; series mostly up to 92.2 µM; also: potency is read from the fitted curve at half-maximal effect
How it was run: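 LYMP1-002 human lymphoblastoid cells, 2500/well, were treated with compounds for 16 hr at 37 C in complete medium. Viability was read as intracellular ATP by CellTiter-Glo luminescence, and AC50 was derived from a Hill fit to concentration-response data.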

[12] = MultiTox-Fluor Cytotoxicity Assay - LYMP1-002 - Dead Cells (AID 960); settings: LYMP1-002 lymphoblastoid cells, dead-cell protease fluorescence; series mostly up to 46.1 µM; also: nearly all actives have a fitted effect of over 60% in size
How it was run: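 Human lymphoblastoid LYMP1-002 cells, 2500/well, treated 16 h at 37 C; dead-cell protease cleavage of bis-AAF-R110 read by fluorescence (485/520); normalized to DMSO and 15 uM tetraoctylammonium bromide; AC50 from Hill fit.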

[13] = MultiTox-Fluor Cytotoxicity Assay - LYMP1-003 - Dead Cells (AID 961); settings: LYMP1-003 lymphoblastoid cells, dead-cell protease fluorescence; series mostly up to 92.2 µM; also: nearly all actives have a fitted effect of over 70% in size; also: potency is read from the fitted curve at half-maximal effect
How it was run: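 Dead-cell protease release, detected as bis-AAF-R110 fluorescence at 485/520 nm, was measured in LYMP1-003 cells after 16 h compound treatment at 37 C. AC50 values came from Hill-modeled qHTS curves normalized to DMSO (0%) and 15 uM tetraoctylammonium bromide (100%).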

[14] = MultiTox-Fluor Cytotoxicity Assay - LYMP1-003 - Live Cells (AID 962); settings: LYMP1-003 lymphoblastoid cells, MultiTox-Fluor live-cell protease fluorescence; series mostly up to 92.2 µM;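 also: cells exposed to compound for 16 hours at 37 °C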; also: potency is read from the fitted curve at half-maximal effect
How it was run: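 LYMP1-003 lymphoblastoid cells, 2500/well in complete medium, treated 16 h at 37 C; live-cell protease cleavage of GF-AFC read by fluorescence (Ex/Em 405/510) after 60 min reagent; AC50 from Hill fits of concentration-response.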

[15] = Cell Viability - LYMP1-003 - Assay at 24 hr (AID 963); settings: LYMP1-003 lymphoblastoid cell viability; series mostly up to 92.2 µM; also: potency is read from the fitted curve at half-maximal effect
How it was run: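 Human lymphoblastoid LYMP1-003 cells, 2500/well, treated 24 h at 37 C in complete medium. Viability read as intracellular ATP by CellTiter-Glo luminescence after 30 min at room temperature; AC50 from Hill-equation fits of qHTS concentration-response.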

[16] = Cell Viability - LYMP1-003 - Assay at 40 hr (AID 964); settings: LYMP1-003 lymphoblastoid viability; series mostly up to 92.2 µM; also: nearly all actives have a fitted effect of over 60% in size; also: potency is read from the fitted curve at half-maximal effect
How it was run: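 LYMP1-003 human lymphoblastoid cells, 2500/well, preincubated 5 h at 37 C, then treated with compound for 40 h at 37 C. Intracellular ATP read by CellTiter-Glo luminescence after 30 min at room temperature; AC50 from Hill-equation fits.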

[17] = Cell Viability - LYMP2-003 (AID 965); settings: LYMP2-003 lymphoblastoid cell viability; series mostly up to 92.2 µM;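 also: cells exposed to compounds for 24 h before reading; nearly all actives have a fitted effect of over 50% in size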; also: potency is read from the fitted curve at half-maximal effect
How it was run: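 Human lymphoblastoid LYMP2-003 cells, 2500/well, exposed to compounds for 24 h at 37 C in complete medium. Viability read as intracellular ATP by CellTiter-Glo luminescence; AC50 from Hill-equation fits of qHTS concentration-response data.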

[18] = Cell Viability - LYMP2-004 (AID 966); settings: LYMP2-004 lymphoblastoid cell viability, qHTS; series mostly up to 92.2 µM; also: nearly all actives have a fitted effect of over 65% in size; also: potency is read from the fitted curve at half-maximal effect
How it was run: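 Lymphoblastoid LYMP2-004 cells, 2500 per well, were preincubated for 5 hr and then treated with compound for 24 h at 37 C in complete medium. Viability was read as cellular ATP by CellTiter-Glo luminescence, and AC50 values were taken from Hill fits to concentration-response data.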

[19] = qHTS Assay for Identification of Small Molecule Agonists for NFkB Signaling Pathway (AID 928; calls by dose curve); settings: NFkB beta-lactamase reporter cells, blue/green ratio
How it was run: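 ME-180 NFkB-bla cells carry a beta-lactamase reporter under an NFkB response element. Compound plus 10 pM TNF alpha (final) was applied for 5 hrs at 37 C. After 2 hrs with LiveBLAzer substrate, 460/530 nm emission was read at 405 nm excitation.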

Measured: Potency

Pyruvate kinase (Leishmania mexicana), sequence (Q27686 2-499 E452W): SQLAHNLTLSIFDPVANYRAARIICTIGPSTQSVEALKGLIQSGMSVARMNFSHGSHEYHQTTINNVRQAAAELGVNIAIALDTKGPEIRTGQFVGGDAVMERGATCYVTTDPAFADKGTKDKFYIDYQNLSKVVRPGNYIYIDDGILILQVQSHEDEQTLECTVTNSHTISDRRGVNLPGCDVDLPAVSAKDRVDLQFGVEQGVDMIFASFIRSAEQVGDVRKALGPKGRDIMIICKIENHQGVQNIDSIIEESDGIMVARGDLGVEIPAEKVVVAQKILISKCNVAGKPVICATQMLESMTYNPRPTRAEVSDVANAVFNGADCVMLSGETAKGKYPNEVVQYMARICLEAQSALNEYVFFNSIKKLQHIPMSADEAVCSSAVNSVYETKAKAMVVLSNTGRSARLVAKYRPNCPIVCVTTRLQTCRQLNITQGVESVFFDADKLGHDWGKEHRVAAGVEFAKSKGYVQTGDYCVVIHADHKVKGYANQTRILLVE
Pyruvate kinase PKM (Homo sapiens), sequence (P14618 whole entry, looked up): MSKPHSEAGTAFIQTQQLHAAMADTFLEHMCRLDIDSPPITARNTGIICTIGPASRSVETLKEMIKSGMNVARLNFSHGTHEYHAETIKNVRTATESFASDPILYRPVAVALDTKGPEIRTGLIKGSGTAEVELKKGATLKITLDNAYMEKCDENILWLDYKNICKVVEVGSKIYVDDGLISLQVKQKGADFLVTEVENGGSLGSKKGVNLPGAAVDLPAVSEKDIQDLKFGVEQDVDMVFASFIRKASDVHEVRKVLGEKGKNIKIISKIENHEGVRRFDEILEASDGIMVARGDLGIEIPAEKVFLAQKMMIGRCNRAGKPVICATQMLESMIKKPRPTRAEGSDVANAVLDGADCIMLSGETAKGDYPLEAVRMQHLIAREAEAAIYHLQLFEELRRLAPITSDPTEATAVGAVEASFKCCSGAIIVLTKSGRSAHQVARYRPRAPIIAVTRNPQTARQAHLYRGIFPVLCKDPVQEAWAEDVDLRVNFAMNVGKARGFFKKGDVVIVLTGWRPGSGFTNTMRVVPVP
Muscarinic acetylcholine receptor M1 (Rattus norvegicus), sequence (P08482 whole entry, looked up): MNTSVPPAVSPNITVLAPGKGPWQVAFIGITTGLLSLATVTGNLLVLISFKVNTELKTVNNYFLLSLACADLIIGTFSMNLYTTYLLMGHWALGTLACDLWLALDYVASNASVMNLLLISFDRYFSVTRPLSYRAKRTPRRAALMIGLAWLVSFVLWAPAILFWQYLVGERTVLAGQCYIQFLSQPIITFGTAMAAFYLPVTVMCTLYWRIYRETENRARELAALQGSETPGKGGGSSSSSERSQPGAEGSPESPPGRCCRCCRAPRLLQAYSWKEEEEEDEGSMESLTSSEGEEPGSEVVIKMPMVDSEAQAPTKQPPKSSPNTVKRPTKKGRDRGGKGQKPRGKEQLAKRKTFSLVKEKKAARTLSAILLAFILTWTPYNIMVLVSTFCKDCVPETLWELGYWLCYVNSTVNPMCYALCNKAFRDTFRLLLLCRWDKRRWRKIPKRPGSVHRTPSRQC

O=c1c(O)c(-c2cc(O)c(O)c(O)c2)oc2cc(O)cc(O)c12
active: [1] 10 µM | [6] 2 µM
inactive: [2] | [3] | [4] | [5]

Cc1cccc(CN2CCN(C(c3ccccc3)c3ccc(Cl)cc3)CC2)c1 (stereo not given)
inactive: [7]

COc1c2occc2cc2ccc(=O)oc12
inactive: [8] | [7] | [9] | [10] | [11] | [12] | [13] | [14] | [15] | [16] | [17] | [18]

CC(=O)Nc1ccc(O)cc1
inactive: [8] | [9] | [10] | [11] | [12] | [13] | [14] | [15] | [16] | [17] | [18]

S=c1nc[nH]c2nc[nH]c12
active: [7] 6.31 µM

Cc1cc(C2CCCCC2)n(O)c(=O)c1
inactive: [7]

O=c1cc(N2CCOCC2)oc2c(-c3ccccc3)cccc12
active: [19] 7.08 µM
inactive: [4] | [5]

Nc1nc(Cl)nc2c1ncn2[C@H]1C[C@H](O)[C@@H](CO)O1
inactive: [7]

Cc1cc2c(s1)Nc1ccccc1N=C2N1CCN(C)CC1
inactive: [7]

CCc1nc(N)nc(N)c1-c1ccc(Cl)cc1
inactive: [8] | [7] | [9] | [10] | [11] | [12] | [13] | [14] | [17] | [18]
active: [16] 7.94 µM

O=c1oc2cc(O)ccc2s1
inactive: [7]

Cc1ccc(S(=O)(=O)NC(=O)NN2CC3CCCC3C2)cc1 (stereo not given)
inactive: [7]

CN(C)c1ccc2nc3ccc(=[N+](C)C)cc-3sc2c1
active: [8] 10 µM | [9] 10 µM | [10] 10 µM | [11] 12.6 µM | [13] 39.8 µM | [14] 7.94 µM | [15] 7.94 µM | [16] 3.98 µM | [17] 3.98 µM | [18] 5.01 µM

CCCOc1ccc2nc(NC(=O)OC)[nH]c2c1
inactive: [7]

Cc1ncc([N+](=O)[O-])n1CC(C)O (stereo not given)
inactive: [7]

O=C(NC(Cc1cc(=O)[nH]c2ccccc12)C(=O)O)c1ccc(Cl)cc1 (stereo not given)
inactive: [7]

O=C(O)c1cn(-c2ccc(F)cc2)c2cc(N3CCNCC3)c(F)cc2c1=O
inactive: [7]

NS(=O)(=O)c1cc(C(=O)O)c(NCc2ccco2)cc1Cl
inactive: [8] | [7] | [9] | [10] | [11] | [12] | [13] | [14] | [15] | [16] | [17] | [18]

COC(=O)[C@H](Cc1ccccc1)NC(=O)[C@@H](N)CC(=O)O (H-Asp-Phe-OMe)
inactive: [8] | [9] | [10] | [11] | [13] | [14] | [15] | [16] | [17] | [18]

CC1Cc2ccccc2N1NC(=O)c1ccc(Cl)c(S(N)(=O)=O)c1 (stereo not given)
inactive: [7]

CS(=O)(=O)OCCCCOS(C)(=O)=O
inactive: [8] | [7] | [9] | [10] | [11] | [12] | [13] | [14] | [15] | [16] | [17] | [18]

Cc1ccc(C)c(OCCCC(C)(C)C(=O)O)c1
inactive: [8] | [7] | [9] | [10] | [11] | [12] | [13] | [14] | [15] | [16] | [17] | [18]

NCCCCNCCCN
active: [1] 6.31 µM
inactive: [7] | [2] | [4] | [5]

O=C(c1ccccc1)c1ccc2n1CCC2C(=O)O (stereo not given)
inactive: [7]

O=C(O)c1cc(=O)c2c(OCC(O)COc3cccc4oc(C(=O)O)cc(=O)c34)cccc2o1
inactive: [7]

c1ccc2[nH]c(-c3cscn3)nc2c1
inactive: [8] | [7] | [9] | [10] | [11] | [12] | [13] | [14] | [15] | [16] | [17] | [18]
